Test results reported in PubChem BioAssay (NCATS).
Results filed as inconclusive are left out. Activity calls are given as the source filed them. The call rests on the fitted dose curve; in most records, active means well fitted cell-killing curve with a large enough effect; inconclusive means small, poorly fitted or top-dose-only effect, or effect the other way; inactive means flat fitted curve, though single readings scatter.

Legend:
Experiment in all cases: Primary qHTS to identify gynecologic anti-cancer compounds using libraries of approved drugs and bioactive compounds (AID 1345084); further: nearly all actives have a fitted effect of over 55% in size
C33A = conditions: Gynecologic cancer cell panel viability, ATPlite luminescence, 48 h; series mostly up to 57.5 µM
Outline: (§1)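 Measured: luminescence after ATPlite addition (15 min, RT). Exposure: 48 h, 37 C, 5% CO2.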

CASKI = conditions: Gynecologic cancer cell panel viability, ATPlite luminescence, 48 h; series mostly up to 57.5 µM
Outline: as §1

Es-2 = conditions: Gynecologic cancer cell panel viability, ATPlite luminescence, 48 h; series mostly up to 57.5 µM
Outline: as §1

HeLa = conditions: Gynecologic cancer cell panel viability, ATPlite luminescence, 48 h; series mostly up to 57.5 µM
Outline: as §1

Hek293T = conditions: Gynecologic cancer cell panel viability, ATPlite luminescence, 48 h, control line for the selectivity index; series mostly up to 57.5 µM
Outline: as §1

JEG-3 = conditions: Gynecologic cancer cell panel viability, ATPlite luminescence, 48 h; series mostly up to 57.5 µM
Outline: as §1

OV90 = conditions: Gynecologic cancer cell panel viability, ATPlite luminescence, 48 h; series mostly up to 57.5 µM
Outline: as §1

PA-1 = conditions: Gynecologic cancer cell panel viability, ATPlite luminescence, 48 h; series mostly up to 57.5 µM
Outline: as §1

SKOV3 = conditions: Gynecologic cancer cell panel viability, ATPlite luminescence, 48 h; series mostly up to 57.5 µM
Outline: as §1

Tov-21-G = conditions: Gynecologic cancer cell panel viability, ATPlite luminescence, 48 h; series mostly up to 57.5 µM
Outline: as §1

Tov112D = conditions: Gynecologic cancer cell panel viability, ATPlite luminescence, 48 h; series mostly up to 57.5 µM
Outline: as §1

Measured: Potency

COc1cc([C@H]2c3cc(O)c(OC)cc3C[C@@H](CO[C@@H]3O[C@H](CO)[C@@H](O)[C@H](O)[C@H]3O)[C@@H]2CO)ccc1O
inactive: all assays above

COC(=O)[C@@]1(c2ccc(C)cc2)C[C@H]1CN1CCC(O)(c2ccccc2)CC1
inactive: all assays above

CCOC(=O)C(CCc1ccccc1)NC1CSC(c2cccs2)CN(CC(=O)O)C1=O (centres undefined)
inactive: all assays above

CC1CCC2(C=O)C(CO)=CCCC2C1(C)CC(=O)O (centres undefined)
inactive: all assays above

COc1cc2c(c(OC)c1CC=C(C)C)C[C@H](c1ccc(O)cc1O)CO2
inactive: all assays above

O=C1NC(Cc2c[nH]c3ccccc23)C(=O)NC1Cc1cnc[nH]1 (centres undefined)
inactive: all assays above

CC(/C=C/C1=CC2=CC(=O)C(C)(O)C(O)C2=CO1)=C\C(C)CCO (centres undefined)
inactive: all assays above

COc1cc(/C=C/C=O)cc(OC)c1O[C@@H]1O[C@H](CO)[C@@H](O)[C@H](O)[C@H]1O
inactive: all assays above

C=C1C(OC(=O)/C(C)=C\C)[C@@]23CCC4[C@@](C)(CCC[C@@]4(C)C(=O)O)C2CC[C@H]1C3OC(C)=O (some centres undefined)
inactive: all assays above

C/C=C1\[C@H](O[C@@H]2O[C@H](CO)[C@@H](O)[C@H](O)[C@H]2O)OC=C(C(=O)OC)[C@H]1CC(=O)OC[C@H]1O[C@@H](OCCc2ccc(O)cc2)[C@H](O)[C@@H](O)[C@@H]1O
inactive: all assays above

CC(C)=CCC[C@](C)(O)[C@H]1CC[C@]2(C)[C@@H]1[C@H](O)CC1[C@@]3(C)CC[C@H](O)C(C)(C)[C@@H]3[C@@H](O[C@@H]3O[C@H](CO)[C@@H](O)[C@H](O)[C@H]3O[C@@H]3O[C@H](CO)[C@@H](O)[C@H](O)[C@H]3O)C[C@]12C (some centres undefined)
inactive: all assays above

C[C@@H]1CC[C@]2(C(=O)O)CC[C@]3(C)C(=CCC4[C@@]5(C)CC[C@H](O)C(C)(C)C5C(O)C[C@]43C)[C@@H]2[C@]1(C)O (some centres undefined)
inactive: all assays above

C[C@]1(CO)CCC[C@]2(C)C3=C(CCC12)COC3 (some centres undefined)
inactive: all assays above

CC[C@@H](O)C[C@@H]1C(C)=C[C@@H]2CCCC[C@@H]2[C@@]1(C)C(=O)O
inactive: all assays above
